From PubChem BioAssay (NCI)
About 83,000 compounds went through this panel and 20% of them were active in at least one assay; those are over-represented in the sample as a whole.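 Method: cells in 96-well plates; compound added at one concentration; 48 h incubation; percent growth measured; values under 10 scored active.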 Calls of active or inactive are those of the source.

How the values were obtained:
Assay in all cases: NCI-60 one-dose screen, 48 h (100 = growth as untreated, 0 = no growth, -100 = all killed)
Details in all cases: 10 µM unless noted
DU-145 prostate = test system: DU-145 prostate
K-562 leukemia = test system: K-562 leukemia
MALME-3M melanoma = test system: MALME-3M melanoma
MDA-MB-231 breast = test system: MDA-MB-231 breast
RXF 393 renal = test system: RXF 393 renal
SF-268 CNS = test system: SF-268 CNS
SF-295 CNS = test system: SF-295 CNS
SF-539 CNS = test system: SF-539 CNS
UACC-257 melanoma = test system: UACC-257 melanoma
M14 melanoma = test system: M14 melanoma

Measured: growth

N#Cc1c(-c2ccccc2)cc(-c2ccccc2)n(CCCC(=O)O)c1=O
inactive: DU-145 prostate 111% | K-562 leukemia 94.1% | MALME-3M melanoma 96.5% | MDA-MB-231 breast 94.9% | RXF 393 renal 91.5% | SF-268 CNS 102% | SF-295 CNS 93.2% | SF-539 CNS 102% | UACC-257 melanoma 96.5% | M14 melanoma 96%

N#CSCC1CC(O)(c2ccccc2)C(c2ccccc2)C(c2ccc(Cl)cc2)O1 (stereo not drawn)
active: DU-145 prostate -68.2% | K-562 leukemia -6.84% | MALME-3M melanoma -80.8% | MDA-MB-231 breast -52.2% | RXF 393 renal -91.5% | SF-268 CNS -34.1% | SF-295 CNS -77.9% | SF-539 CNS -96.4% | UACC-257 melanoma -70.2% | M14 melanoma -77.8%

COc1ccc2nc(-c3ccc(Cl)cc3)cc(-c3nnc(SCC(=O)Nc4ccc(C(C)=O)cc4)n3-c3ccccc3)c2c1
inactive: DU-145 prostate 105% | K-562 leukemia 104% | MALME-3M melanoma 92.9% | MDA-MB-231 breast 86.8% | RXF 393 renal 102% | SF-268 CNS 87.3% | SF-295 CNS 102% | SF-539 CNS 85.4% | UACC-257 melanoma 110% | M14 melanoma 93.8%

CC(C)C[C@H](NC(=O)/C=C/Cn1ccc2ccccc2c1=O)B(O)O
inactive: DU-145 prostate 40.6% | K-562 leukemia 35.8% | MDA-MB-231 breast 35.1% | SF-268 CNS 24.6% | SF-295 CNS 26.8% | SF-539 CNS 15.1% | UACC-257 melanoma 43.2% | M14 melanoma 21.1%
active: MALME-3M melanoma -30% | RXF 393 renal 8.46%

O=C(NC1CCCCC1)c1ccc(Nc2ncnc3c2cnn3-c2ccccc2)cc1
inactive: DU-145 prostate 54.6% | K-562 leukemia 73.2% | RXF 393 renal 62.2% | SF-268 CNS 36.9% | SF-295 CNS 73.4% | SF-539 CNS 43.7% | UACC-257 melanoma 56.5% | M14 melanoma 69.1%
active: MALME-3M melanoma 2.93% | MDA-MB-231 breast 8.76%

[N-]=[N+]=NCc1cccc(/C(O)=C/C(=O)C(=O)O)c1
inactive: DU-145 prostate 92.1% | K-562 leukemia 110% | MALME-3M melanoma 91.5% | MDA-MB-231 breast 88.4% | RXF 393 renal 24.6% | SF-268 CNS 91.5% | SF-295 CNS 143% | SF-539 CNS 100% | UACC-257 melanoma 100% | M14 melanoma 118%

Cc1csc(C#Cc2cncc(O)c2)n1
inactive: DU-145 prostate 116% | K-562 leukemia 127% | MALME-3M melanoma 96.7% | MDA-MB-231 breast 107% | RXF 393 renal 69.9% | SF-268 CNS 131% | SF-295 CNS 121% | SF-539 CNS 108% | UACC-257 melanoma 98.5% | M14 melanoma 111%

COc1cc(/C=C/C(=O)c2c(C)n([O-])c3ccc(Cl)cc3[n+]2=O)cc(OC)c1OC
inactive: DU-145 prostate 66.8% | K-562 leukemia 45.8% | MALME-3M melanoma 78.7% | MDA-MB-231 breast 78.5% | RXF 393 renal 42.6% | SF-268 CNS 74% | SF-295 CNS 114% | SF-539 CNS 96.9% | UACC-257 melanoma 81.3% | M14 melanoma 78.4%

CC[C@@H](c1ccc(O)c(O)c1)[C@@H](CC)c1ccc(O)c(O)c1
inactive: DU-145 prostate 110% | K-562 leukemia 31.8% | MALME-3M melanoma 39.2% | MDA-MB-231 breast 89.7% | RXF 393 renal 71.5% | SF-268 CNS 98% | SF-295 CNS 130% | SF-539 CNS 102% | UACC-257 melanoma 101% | M14 melanoma 62.4%

COc1cc(/C=C/C(=O)C(C(=O)/C=C/c2ccc(OC(=O)CCNC34CC5CC(CC(C5)C3)C4)c(OC)c2)C(=O)CCNC23CC4CC(CC(C4)C2)C3)ccc1OC(=O)CCNC12CC3CC(CC(C3)C1)C2 (stereo not drawn)
active: DU-145 prostate -48.8% | K-562 leukemia 0.83% | RXF 393 renal -68.8% | SF-539 CNS -23.7% | M14 melanoma -1.22%
inactive: MALME-3M melanoma 18.6% | MDA-MB-231 breast 13.3% | SF-268 CNS 28.2% | SF-295 CNS 37.5% | UACC-257 melanoma 48.1%

CC1CN(CC(O)c2ccc(Br)cc2)CCO1 (stereo not drawn)
inactive: DU-145 prostate 114% | K-562 leukemia 96.9% | MALME-3M melanoma 116% | MDA-MB-231 breast 123% | RXF 393 renal 124% | SF-268 CNS 99.9% | SF-295 CNS 112% | SF-539 CNS 106% | UACC-257 melanoma 105% | M14 melanoma 104%

CN(C)c1ccc(-n2nc3ccccc3n2)cc1
inactive: DU-145 prostate 101% | K-562 leukemia 70.1% | MALME-3M melanoma 117% | MDA-MB-231 breast 85.4% | RXF 393 renal 98.9% | SF-268 CNS 127% | SF-295 CNS 82.7% | SF-539 CNS 86.1% | UACC-257 melanoma 101% | M14 melanoma 92.2%

Nc1nc(Nc2ccccc2SSc2ccccc2Nc2nc(N)nc(-c3cccc(Cl)c3)n2)nc(-c2cccc(Cl)c2)n1
inactive: DU-145 prostate 97% | K-562 leukemia 81.9% | MALME-3M melanoma 104% | MDA-MB-231 breast 74.8% | RXF 393 renal 106% | SF-268 CNS 99.9% | SF-295 CNS 79.2% | SF-539 CNS 99.6% | UACC-257 melanoma 112% | M14 melanoma 95.4%

COc1ccc(OC)c(CCn2cncc2-c2c[nH]c3cc(Br)ccc23)c1
inactive: DU-145 prostate 63.3% | MALME-3M melanoma 37.7% | MDA-MB-231 breast 48.7% | RXF 393 renal 51.9% | SF-268 CNS 45.6% | SF-295 CNS 18.4% | SF-539 CNS 56.3% | UACC-257 melanoma 29.9% | M14 melanoma 26.4%
active: K-562 leukemia 7.3%

O=C(CC1Sc2ccccc2NC1=O)NNc1cccc(Cl)c1Cl (stereo not drawn)
inactive: DU-145 prostate 108% | K-562 leukemia 89.1% | MALME-3M melanoma 54.6% | MDA-MB-231 breast 83.5% | RXF 393 renal 97.6% | SF-268 CNS 91.4% | SF-295 CNS 92.4% | SF-539 CNS 67.3% | UACC-257 melanoma 99.1% | M14 melanoma 112%

[N-]=[N+]=NCc1ncc(-c2ccc(C(F)(F)F)cc2)c(NC2CCCCCC2)n1
inactive: DU-145 prostate 73.4% [50 µM] | K-562 leukemia 34.5% [50 µM] | MALME-3M melanoma 85% [50 µM] | MDA-MB-231 breast 73% [50 µM] | RXF 393 renal 87.7% [50 µM] | SF-268 CNS 75.5% [50 µM] | SF-295 CNS 49.9% [50 µM] | SF-539 CNS 82.2% [50 µM] | UACC-257 melanoma 89.3% [50 µM] | M14 melanoma 74.6% [50 µM]

CC(C)N(Cc1ccccc1)c1c(S)ssc1=S
active: MALME-3M melanoma -4.76% | MDA-MB-231 breast 2.92% | RXF 393 renal -17.4% | SF-295 CNS -5.63% | SF-539 CNS 2.54% | UACC-257 melanoma 5.96%
inactive: DU-145 prostate 10.7% | K-562 leukemia 15.1% | SF-268 CNS 28.8% | M14 melanoma 17.6%

O=C(Nc1nc2c(C(F)(F)F)cccc2s1)c1cc(Cl)ccc1O
active: K-562 leukemia 5.1% | MALME-3M melanoma -24.8% | MDA-MB-231 breast -13.2% | RXF 393 renal -5.36% | SF-295 CNS -21.2% | UACC-257 melanoma -23.7% | M14 melanoma 8.01%
inactive: DU-145 prostate 23% | SF-268 CNS 21.2% | SF-539 CNS 15%

CCC(C)C1NC(=O)C(CCNCS(=O)(=O)O)NC(=O)C(NC(=O)C(CCNCS(=O)(=O)O)NC(=O)C(NC(=O)C(CCNCS(=O)(=O)O)NC(=O)CCCCC(C)C)C(C)O)CCNC(=O)C(C(C)O)NC(=O)C(CCNCS(=O)(=O)O)NC(=O)C(CCNCS(=O)(=O)O)NC(=O)C(C(C)CC)NC1=O (stereo not drawn)
inactive: DU-145 prostate 117% | K-562 leukemia 20.2% | MALME-3M melanoma 48.9% | MDA-MB-231 breast 51.9% | RXF 393 renal 47.4% | SF-268 CNS 72.9% | SF-295 CNS 86.6% | SF-539 CNS 27.3% | UACC-257 melanoma 84.3% | M14 melanoma 34.7%

CNNc1ncnc2c1cnn2-c1ccc(S(N)(=O)=O)cc1
inactive: DU-145 prostate 112% | K-562 leukemia 78.3% | MALME-3M melanoma 112% | MDA-MB-231 breast 89.5% | RXF 393 renal 16% | SF-268 CNS 106% | SF-295 CNS 84% | SF-539 CNS 93.8% | UACC-257 melanoma 89% | M14 melanoma 95%

O=C(Nc1nc(-c2ccc(Cl)cc2)cs1)c1cc(-c2ccc(Br)cc2)nc2ccc(Cl)cc12
inactive: DU-145 prostate 55.6% | K-562 leukemia 25.2% | MALME-3M melanoma 44.6% | MDA-MB-231 breast 37.8% | RXF 393 renal 98.6% | SF-268 CNS 31.6% | SF-295 CNS 91%
active: SF-539 CNS 2.4% | M14 melanoma -16.8%

COc1cc(/C=C/c2cc(/C=C/c3ccc(O)c(OC)c3)n(C(=O)Cc3ccccc3)n2)ccc1O
active: K-562 leukemia 1.69% | MALME-3M melanoma -0.485% | RXF 393 renal -42.6% | SF-268 CNS 9.64% | SF-295 CNS 8.28% | SF-539 CNS -23.1% | UACC-257 melanoma -5.67% | M14 melanoma 0.243%
inactive: DU-145 prostate 17.3% | MDA-MB-231 breast 15.2%

CCN(CC)c1ccc(N=C2C=CC(=O)C=C2NC(C)=O)cc1
inactive: DU-145 prostate 111% | K-562 leukemia 77.9% | MALME-3M melanoma 142% | MDA-MB-231 breast 81.7% | RXF 393 renal 94.8% | SF-268 CNS 94% | SF-295 CNS 115% | SF-539 CNS 95.3% | UACC-257 melanoma 90.7% | M14 melanoma 109%

COc1ccc2ncccc2c1Cc1c(OC)ccc2ncccc12
inactive: DU-145 prostate 91.5% | K-562 leukemia 21.5% | MALME-3M melanoma 55.9% | MDA-MB-231 breast 71.1% | RXF 393 renal 82.1% | SF-268 CNS 84.2% | SF-295 CNS 63.9% | SF-539 CNS 75% | UACC-257 melanoma 68.2% | M14 melanoma 56.5%

O=C(Nc1ccccc1S)c1ccccc1
inactive: DU-145 prostate 111% | K-562 leukemia 86.2% | MALME-3M melanoma 116% | MDA-MB-231 breast 102% | RXF 393 renal 125% | SF-268 CNS 103% | SF-295 CNS 100% | SF-539 CNS 104% | UACC-257 melanoma 92.8% | M14 melanoma 101%

O=C(C(=O)c1cc(Br)ccc1O)c1cc(Br)ccc1O
inactive: DU-145 prostate 67.7% | K-562 leukemia 42.8% | MALME-3M melanoma 31.2% | MDA-MB-231 breast 64.8% | RXF 393 renal 65.7% | SF-268 CNS 38.1% | SF-295 CNS 67.9% | SF-539 CNS 53.2% | UACC-257 melanoma 43.1% | M14 melanoma 66.9%

COc1cccc(/C=C2\Cc3ccccc3C2=O)c1
inactive: DU-145 prostate 104% | K-562 leukemia 93.8% | MALME-3M melanoma 97% | MDA-MB-231 breast 104% | RXF 393 renal 103% | SF-268 CNS 109% | SF-295 CNS 94.6% | SF-539 CNS 101% | M14 melanoma 109%
